Results reported in article PMC4336329 (PLoS ONE, 2015).
The whole screen tested about 310,000 compounds, of which about 14,000 (4.5%) showed an effect of 50% or more. The effect is printed as a negative number. For the sample, strong results were picked, then their nearest neighbours and some compounds at random.

Molecular target: human ether-à-go-go-related gene (hERG) potassium channel (human, UniProt Q12809)
Assay: primary screen, population patch clamp on CHO cells stably expressing hERG; higher = less effect of the substance
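Also: peak tail current of the secondary pulse compared with the same well before compound.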

Sequence of human ether-à-go-go-related gene (hERG) potassium channel (Q12809 whole entry, looked up): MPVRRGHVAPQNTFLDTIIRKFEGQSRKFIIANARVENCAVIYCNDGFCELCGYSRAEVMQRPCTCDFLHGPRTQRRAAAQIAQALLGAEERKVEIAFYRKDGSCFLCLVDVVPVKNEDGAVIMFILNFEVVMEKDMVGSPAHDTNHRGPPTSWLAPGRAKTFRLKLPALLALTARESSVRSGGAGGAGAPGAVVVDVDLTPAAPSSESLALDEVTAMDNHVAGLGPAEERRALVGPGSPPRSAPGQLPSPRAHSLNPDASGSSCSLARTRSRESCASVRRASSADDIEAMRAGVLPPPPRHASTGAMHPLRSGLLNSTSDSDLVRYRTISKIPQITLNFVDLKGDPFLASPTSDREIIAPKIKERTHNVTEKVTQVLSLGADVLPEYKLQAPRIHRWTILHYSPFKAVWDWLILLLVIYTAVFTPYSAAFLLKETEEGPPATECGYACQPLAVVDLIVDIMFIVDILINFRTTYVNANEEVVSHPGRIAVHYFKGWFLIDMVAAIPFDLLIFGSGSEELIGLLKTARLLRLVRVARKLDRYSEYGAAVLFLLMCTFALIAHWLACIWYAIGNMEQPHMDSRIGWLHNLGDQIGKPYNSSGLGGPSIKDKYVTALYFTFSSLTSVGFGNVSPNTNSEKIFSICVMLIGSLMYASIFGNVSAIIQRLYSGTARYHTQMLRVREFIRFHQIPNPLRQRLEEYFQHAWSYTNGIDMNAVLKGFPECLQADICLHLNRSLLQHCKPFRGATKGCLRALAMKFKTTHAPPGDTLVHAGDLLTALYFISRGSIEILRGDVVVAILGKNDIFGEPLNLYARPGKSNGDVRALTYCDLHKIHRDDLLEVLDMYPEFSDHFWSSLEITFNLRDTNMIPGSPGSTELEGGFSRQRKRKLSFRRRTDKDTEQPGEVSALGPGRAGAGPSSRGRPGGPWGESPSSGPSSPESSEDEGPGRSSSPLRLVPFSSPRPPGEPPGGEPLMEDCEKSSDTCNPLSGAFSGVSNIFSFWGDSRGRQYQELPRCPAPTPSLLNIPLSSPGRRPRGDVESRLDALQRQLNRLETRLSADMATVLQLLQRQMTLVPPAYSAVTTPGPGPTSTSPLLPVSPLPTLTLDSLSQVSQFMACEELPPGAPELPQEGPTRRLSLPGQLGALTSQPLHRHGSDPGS

| Compound | hERG current change (%, negative = inhibition) at 10uM [%] |
| --- | --- |
| Cc1nc2sc3c(c2c2nnc(SCC(=O)NCc4ccco4)n12)CCCC3 | -28.2 |
| COc1ccc(C(=O)CCC(=O)N2CCN(c3ccccc3)CC2)cc1 | -9.62 |
| CCCCOCCCNC(=O)c1ccc(OC)cc1 | -6.63 |
| CCOc1nc(CC(C)C)c2c(c1C#N)CC(C)(C)OC2 | 1.14 |
| Cc1ccc(C)c(CN2CCC(CNC(=O)CCc3nnc4ccc(N5CCCCC5)nn34)CC2)c1 | -30.3 |
| CC(=O)c1c(C)[nH]c(C(=O)OCC(=O)C(C)(C)C)c1C | -2.38 |
| O=C(NCC1CCN(Cc2ccc(F)cc2)CC1)C1CCCN(c2ncnc3c2nc2n3CCCCC2)C1 (stereo not drawn) | -39.6 |
| Cc1ccc(Nc2cc(-n3nc(C)cc3C)ncn2)c(C)c1 | -3.97 |
| Cc1ccc(C)c(NC(=O)CSc2nc(=O)n(CCN3CCOCC3)c3c2CCCC3)c1 | -24.2 |
| O=C(Nc1ccc(O)cc1)c1cc(S(=O)(=O)N2CCCC2)ccc1Cl | -14.9 |
| COc1ccc(NC2CCCN(C(=O)CCc3scnc3C)C2)cc1 (stereo not drawn) | 12.2 |
| COc1cc(CCC(=O)Nc2ccc(C)c(S(=O)(=O)N3CCCCCC3)c2)cc(OC)c1OC | -6.5 |
| O=C(NC(=O)c1cccc(F)c1)OC[C@@H]1CCCN2CCCC[C@H]12 | -36.7 |
| Cc1cc(C)c(C)c(OCCNCc2ccccc2)c1.O=C(O)C(=O)O | -5.47 |
| C[N+]12CCC(CC1)C(C(O)(c1cccc(Cl)c1)c1cccc(Cl)c1)C2.[I-] (stereo not drawn) | 13.6 |
| CC(C)CN(C(=O)C1CC1)c1c(N)n(Cc2ccccc2)c(=O)[nH]c1=O | 21.2 |
| CCOc1ccc(C(=O)Nc2cccc(C)n2)cc1 | 0.201 |
| Cc1c(S(=O)(=O)N2CCCC(C)C2)c(=O)n(C)c(=O)n1C (stereo not drawn) | -2.74 |
| Cc1ccc(C(=O)Nc2nnc(-c3ccc(C(C)(C)C)cc3)s2)cc1 | 4.81 |
| CC(NC(=O)c1cccs1)C(=O)NC1=NCCS1 (stereo not drawn) | 1.3 |
| Cc1sc2ncnc(N3CCC(C(=O)NNC(=O)COc4ccccc4Cl)CC3)c2c1C | -38.6 |
| COC(=O)[C@@]1(Cc2ccc(F)cc2)[C@H]2c3cc(C(=O)N(C)C)n(Cc4ccccn4)c3C[C@H]2CN1C(=O)c1ccccc1 | -53.4 |

| Compound | hERG current change (%, negative = inhibition) at 10uM [%] |
| --- | --- |
| CC(C(=O)NCc1ccccn1)c1ccc([N+](=O)[O-])cc1 (stereo not drawn) | -49.5 |
| CCOC(=O)c1cccc(S(=O)(=O)N2CCCC2)c1 | 8.7 |
| CCN1CCN(C(=O)N(c2ccccc2)c2ccccc2)CC1 | 11.9 |
| CCOc1ccc(C(=O)NCCC(=O)NCCCC(=O)O)cc1 | 6.08 |
| COC(=O)C1C2C=CC3(CN(c4ccc(Cl)c(F)c4)C(=O)C13)O2 (stereo not drawn) | 4.99 |
| O=C(CNC(=S)N(CCCN1CCOCC1)Cc1cccs1)N1CCOCC1 | -9.74 |
| Cc1cccc(NC(=O)CC2c3ccccc3Oc3ccccc32)c1 | 18 |
| COc1ccc(/C=N/Nc2cc(C)nc3ccccc23)cc1 | -63.3 |
| Cc1ccc(Cl)c(OCC(=O)NCc2ccco2)c1 | 1.03 |
| COc1ccc(CNC(=O)c2cc3c(=O)n4ccccc4nc3n(Cc3cccnc3)c2=N)cc1 | -58.6 |
| O=C(COC(=O)c1ccccc1O)Nc1ccc(OC(F)F)cc1 | 2.74 |
| CN(C)CC(O)COc1ccc(C(C)(C)c2ccc(OCC(O)CN(C)C)cc2)cc1.Cl (stereo not drawn) | 12.5 |
| COc1ccc(NS(=O)(=O)c2cccc(C(=O)NC3CCN(Cc4ccccc4)CC3)c2)cc1 | -46.7 |
| Cc1cc2cc(CCNC(=O)C(C)C)c(=O)[nH]c2cc1C | 2.03 |
| Cc1cccn2c(=O)c3cc(C(=O)NC(C)c4ccccc4)c(=N)n(CCCn4ccnc4)c3nc12 (stereo not drawn) | -68.1 |
| CCOC(=O)C1CCN(C(=O)CN(c2cccc(C(F)(F)F)c2)S(C)(=O)=O)CC1 | -25.9 |
| Cc1ccc(C(=O)Nc2nnc(Cc3ccccc3)s2)cc1 | 9.35 |
| CC1(C)Cc2c(cnn2-c2ccc(F)cc2)C(NC(=O)c2cnccn2)C1 (stereo not drawn) | -37.6 |
| FC(F)(F)c1cccc(OCCN2CCN(Cc3ccccc3)CC2)c1.O=C(O)C(=O)O | -40.8 |
| CCc1ccccc1N(CC(=O)NCc1ccco1)C(=O)CCC(=O)Nc1ccccn1 | -7.41 |
| Cc1ccc(CNC(=O)C2CC3Cn4c(nc5cc(Cl)c(Cl)cc54)C3N2C)o1 (stereo not drawn) | -58.5 |
| Br.CCCCCCCCCn1ccc(=N)cc1 | -66 |

| Compound | hERG current change (%, negative = inhibition) at 10uM [%] |
| --- | --- |
| Cn1c(SCC(=O)NNC(=O)Cc2ccccc2)nc2ccccc2c1=O | 11.7 |
| Cc1cc(N/N=C/c2ccccc2)nc(NCc2ccccc2)n1 | -2.93 |
| COc1ccc(NC(=O)C(=O)NCCN2CCN(C(=O)c3ccco3)CC2)cc1 | -11.1 |
| Cn1c(=O)c2c(nc(CN3CCN(Cc4ccccc4)CC3)n2CCN2CCOCC2)n(C)c1=O | -17.6 |
| CCCCCN(C(=O)CCC(=O)OCC(=O)c1ccc(F)c(F)c1)c1c(N)n(CCCC)c(=O)[nH]c1=O | -33.7 |
| CC(=O)C1CCN(Cc2ccccc2)CC1 | 20.5 |
| CC(=O)COC(=O)C1=NN(c2ccccc2)C(=O)CC1 | 23.7 |
| C[C@@H](CN1C2=NC[C@H](Cc3ccccc3)N2C[C@H]1Cc1ccc(O)cc1)NC(=O)CCC1CCCCC1 | -71.2 |
| Cc1cccc(C)c1NC(=O)COC(=O)c1ccc2c(c1)OCO2 | -4.84 |
| CN1CCN(C(=O)C2=C[C@H](C3CCCCC3)C[C@H](OCc3ccc(CO)cc3)O2)CC1 | -61.7 |
| CCOC(=O)C1(Cc2ccc(Cl)cc2)CCN(CCCn2cccn2)CC1 | -74.8 |
| Fc1cccc(CSc2ccc3nnc(-c4ccccn4)n3n2)c1 | -77.9 |
| OCCNc1c2ccccc2nc2c(F)c(F)c(F)c(F)c12 | 14.6 |
| CCNC(=O)CSc1nnc(-c2ccc(OC)cc2)n1CC(C)C | -3.51 |
| O=S(=O)(NCC(c1cccnc1)N1CCN(c2ccc(F)cc2)CC1)c1cc(F)ccc1F (stereo not drawn) | -65.8 |
| Cc1nc2ccccn2c1C(=O)NCc1ccc2c(c1)OCO2 | -0.471 |
| Cc1ccc(OCCOc2cccc(Br)c2)c([N+](=O)[O-])n1 | 0.558 |
| COc1ccc(C(=O)NC2CC2)cc1OC1CCN(C(C)CSC)CC1 (stereo not drawn) | -75.4 |
| CCOC(=O)N1CCN(Cc2cn[nH]c2-c2ccc(-c3ccccc3)cc2)CC1 | -54.8 |
| COc1ccc(CCN2CC(C(=O)NC3CCCCC3)CC2=O)cc1OC (stereo not drawn) | 10.2 |
| Cc1cc(S(=O)(=O)Nc2ccc3c(c2)n(C)c(=O)n3C)ccc1F | -0.399 |
| O=C1N/C(=N\N=C\c2ccco2)SC1Cc1ccc(F)cc1 (stereo not drawn) | 14 |

| Compound | hERG current change (%, negative = inhibition) at 10uM [%] |
| --- | --- |
| O=S(=O)(NN=C1CCCCCCC1)c1ccc(Br)cc1 | 4.3 |
| Nc1nnc(SCC(=O)NNC(=O)c2ccc(Cl)cc2)s1 | -0.0303 |
| Cn1ccnc1SCCNC(=O)C1CCC(=O)N(Cc2ccc(Cl)cc2)C1 (stereo not drawn) | -3.3 |
| Cc1ccc(N2CC(C(=O)N3CCN(C(=O)c4ccco4)CC3)CC2=O)cc1 (stereo not drawn) | -71.7 |
| COc1ccc(S(=O)(=O)N2CCOC2CNC(=O)C(=O)NCc2ccc3c(c2)OCO3)cc1 (stereo not drawn) | -25.6 |
| COc1ccc2cc1Oc1ccc(cc1)C[C@H]1c3cc(c(OC)cc3CCN1C)Oc1c(OC)c(OC)cc3c1[C@H](C2)N(C)CC3 | -37.4 |
| CC(=O)Nc1ccc(NC(=O)CSc2ccc(-c3cccnc3)nn2)cc1 | 24.7 |
| Cn1c(=O)c2c(nc(CN3CCN(C(=O)c4ccco4)CC3)n2Cc2ccc(Cl)cc2)n(C)c1=O | -64.8 |
| O=C(CSc1nnc(-c2cccs2)o1)N1CCCCC1 | 2.99 |
| N#Cc1ccc(OCC(O)CN2CCN(c3ncc(C(F)(F)F)cc3Cl)CC2)cc1 (stereo not drawn) | -74.6 |
| CCc1nc2ccc(C(=O)NCCc3ccc(OC)c(OC)c3)cc2nc1CC | -0.0865 |
| CC(C)CNC(=S)N1CCC(Cc2ccccc2)CC1 | -40.1 |
| O=C(c1ccco1)N1CCN(C(=S)Nc2cccc([N+](=O)[O-])c2)CC1 | -63.3 |
| COc1ccc(OC)c(-c2csc(N(Cc3ccco3)C(=O)c3ccco3)n2)c1 | 7.74 |
| COc1cc(CNCc2ccc(OC)cc2OC)cc(OC)c1.O=C(O)C(=O)O | -29.5 |
| Cc1ccc(N2CC(C(=O)Nc3ccccc3C(=O)NC3CCCCC3)CC2=O)cc1 (stereo not drawn) | -5.81 |
| CCC(NC(=O)c1cc(COc2cncc(Cl)c2)on1)c1ccncc1 (stereo not drawn) | 8.75 |
| Cc1nn(CC(=O)NCc2ccccc2)c(=O)c2cccn12 | 9.27 |
| NC(=O)c1nsc(C(=O)N(CCCN2CCOCC2)C(C(=O)NC2CCCCC2)c2ccc(Cl)cc2)c1N (stereo not drawn) | -42.8 |
| CCc1nnc(NC(=O)CSc2ccc(-c3nc4ccccc4[nH]3)cn2)s1 | 5.82 |
| COc1ccc(N2CCN(Cc3nc4c(c(=O)n(C)c(=O)n4C)n3CCc3ccccc3)CC2)cc1 | 13.5 |
